Test [1] has as its target Ephrin type-A receptor 5 (Homo sapiens) (UniProt P54756). The note with it: at 1 µM.
In test [2] the target is Ephrin type-A receptor 7 (Homo sapiens) (UniProt Q15375). The note with it: at 1 µM.
For test [3] the target is unchanged. To be noted: at 10 µM.
Test [4] concerns the target T1, Ephrin type-B receptor 3 (Homo sapiens) (UniProt P54753).
T1 sequence (whole entry): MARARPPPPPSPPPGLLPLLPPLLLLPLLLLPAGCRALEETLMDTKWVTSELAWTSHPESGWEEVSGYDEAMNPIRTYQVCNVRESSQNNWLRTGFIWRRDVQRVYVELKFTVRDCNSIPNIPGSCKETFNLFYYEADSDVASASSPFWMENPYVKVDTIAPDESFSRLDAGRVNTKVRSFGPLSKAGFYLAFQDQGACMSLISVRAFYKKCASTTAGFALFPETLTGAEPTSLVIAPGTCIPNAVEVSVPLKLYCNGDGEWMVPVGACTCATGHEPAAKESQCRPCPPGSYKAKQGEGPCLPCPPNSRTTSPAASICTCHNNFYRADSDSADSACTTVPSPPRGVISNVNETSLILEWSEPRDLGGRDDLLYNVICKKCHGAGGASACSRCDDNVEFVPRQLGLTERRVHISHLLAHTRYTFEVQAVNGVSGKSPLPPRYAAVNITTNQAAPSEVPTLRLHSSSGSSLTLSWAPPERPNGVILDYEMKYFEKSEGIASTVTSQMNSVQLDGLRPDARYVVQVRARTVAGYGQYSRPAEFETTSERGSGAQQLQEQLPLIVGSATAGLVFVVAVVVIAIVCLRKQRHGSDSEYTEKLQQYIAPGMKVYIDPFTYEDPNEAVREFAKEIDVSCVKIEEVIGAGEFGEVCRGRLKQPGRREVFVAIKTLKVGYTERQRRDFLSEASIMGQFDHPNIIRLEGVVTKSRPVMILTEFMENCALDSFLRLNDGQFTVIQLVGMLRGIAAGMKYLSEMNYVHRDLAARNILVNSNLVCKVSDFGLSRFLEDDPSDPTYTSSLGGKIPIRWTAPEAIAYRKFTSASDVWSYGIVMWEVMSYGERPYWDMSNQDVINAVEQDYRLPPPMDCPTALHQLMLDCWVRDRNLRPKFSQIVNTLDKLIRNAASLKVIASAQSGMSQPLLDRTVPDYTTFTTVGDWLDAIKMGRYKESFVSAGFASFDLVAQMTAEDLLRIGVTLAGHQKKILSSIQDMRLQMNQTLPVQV
To be noted: at 10 µM.

In test [5] the target is T2, Ephrin type-B receptor 4 (Homo sapiens) (UniProt P54760).
T2 sequence (whole entry): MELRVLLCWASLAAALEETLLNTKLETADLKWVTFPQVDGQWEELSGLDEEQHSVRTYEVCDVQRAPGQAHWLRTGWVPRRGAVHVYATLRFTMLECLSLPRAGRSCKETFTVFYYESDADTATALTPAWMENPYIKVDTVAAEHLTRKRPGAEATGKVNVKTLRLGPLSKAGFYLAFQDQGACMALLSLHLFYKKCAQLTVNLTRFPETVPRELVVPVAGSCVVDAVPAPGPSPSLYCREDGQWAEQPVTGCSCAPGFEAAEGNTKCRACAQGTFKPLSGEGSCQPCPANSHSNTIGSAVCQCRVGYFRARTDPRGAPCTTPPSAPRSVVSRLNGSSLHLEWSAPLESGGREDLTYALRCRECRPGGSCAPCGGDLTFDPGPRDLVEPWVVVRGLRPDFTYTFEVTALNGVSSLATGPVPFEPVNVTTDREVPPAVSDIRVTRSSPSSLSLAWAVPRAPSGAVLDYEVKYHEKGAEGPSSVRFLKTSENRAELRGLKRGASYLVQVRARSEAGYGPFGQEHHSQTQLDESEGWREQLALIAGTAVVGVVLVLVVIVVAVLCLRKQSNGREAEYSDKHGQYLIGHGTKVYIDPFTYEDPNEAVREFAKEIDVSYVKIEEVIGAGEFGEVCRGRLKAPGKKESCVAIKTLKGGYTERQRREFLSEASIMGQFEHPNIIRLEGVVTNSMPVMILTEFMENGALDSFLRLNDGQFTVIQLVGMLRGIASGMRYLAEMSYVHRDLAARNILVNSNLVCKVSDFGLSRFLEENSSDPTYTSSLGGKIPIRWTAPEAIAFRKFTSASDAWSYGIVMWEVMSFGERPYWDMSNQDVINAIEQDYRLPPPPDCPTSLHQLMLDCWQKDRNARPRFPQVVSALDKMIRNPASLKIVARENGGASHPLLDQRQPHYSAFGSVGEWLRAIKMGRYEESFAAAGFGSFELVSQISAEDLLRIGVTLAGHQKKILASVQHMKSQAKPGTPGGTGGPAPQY
To be noted: at 1 µM.

The target of test [6] is T2, Ephrin type-B receptor 4 (Homo sapiens). To be noted: at 10 µM.
The target of test [7] is Focal adhesion kinase 1 (Homo sapiens) (UniProt Q05397). The note with it: at 1 µM.
The target in test [8] is T3, Ephrin type-A receptor 3 (Homo sapiens) (UniProt P29320).
T3 sequence (whole entry): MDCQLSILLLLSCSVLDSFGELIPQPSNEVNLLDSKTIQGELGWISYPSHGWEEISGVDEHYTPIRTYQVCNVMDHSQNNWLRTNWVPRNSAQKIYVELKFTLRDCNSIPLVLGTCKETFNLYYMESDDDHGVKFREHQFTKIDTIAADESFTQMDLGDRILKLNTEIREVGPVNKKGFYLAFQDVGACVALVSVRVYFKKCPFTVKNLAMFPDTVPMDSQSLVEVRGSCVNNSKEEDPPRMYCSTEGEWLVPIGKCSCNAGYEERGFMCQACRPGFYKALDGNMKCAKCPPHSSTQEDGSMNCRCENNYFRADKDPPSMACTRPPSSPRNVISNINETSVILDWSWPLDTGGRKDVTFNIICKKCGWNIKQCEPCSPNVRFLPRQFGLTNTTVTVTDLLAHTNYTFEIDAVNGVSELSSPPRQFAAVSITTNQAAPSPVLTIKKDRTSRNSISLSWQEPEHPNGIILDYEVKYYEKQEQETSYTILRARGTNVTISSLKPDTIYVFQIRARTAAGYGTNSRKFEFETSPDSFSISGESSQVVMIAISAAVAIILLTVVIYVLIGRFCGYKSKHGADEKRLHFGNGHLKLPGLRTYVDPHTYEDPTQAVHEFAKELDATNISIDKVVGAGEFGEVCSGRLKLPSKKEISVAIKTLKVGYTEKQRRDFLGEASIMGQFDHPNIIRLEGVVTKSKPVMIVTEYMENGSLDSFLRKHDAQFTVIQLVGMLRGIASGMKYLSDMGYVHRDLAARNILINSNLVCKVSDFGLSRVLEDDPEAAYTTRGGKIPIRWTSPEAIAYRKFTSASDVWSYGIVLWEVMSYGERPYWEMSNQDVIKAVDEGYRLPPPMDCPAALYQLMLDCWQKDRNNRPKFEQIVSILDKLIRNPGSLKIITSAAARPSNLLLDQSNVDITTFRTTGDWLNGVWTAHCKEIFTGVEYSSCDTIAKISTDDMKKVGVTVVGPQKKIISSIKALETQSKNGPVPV
The note with it: at 10 µM.

Test [9] addresses T4, Ephrin type-A receptor 8 (Homo sapiens) (UniProt P29322).
T4 sequence (whole entry): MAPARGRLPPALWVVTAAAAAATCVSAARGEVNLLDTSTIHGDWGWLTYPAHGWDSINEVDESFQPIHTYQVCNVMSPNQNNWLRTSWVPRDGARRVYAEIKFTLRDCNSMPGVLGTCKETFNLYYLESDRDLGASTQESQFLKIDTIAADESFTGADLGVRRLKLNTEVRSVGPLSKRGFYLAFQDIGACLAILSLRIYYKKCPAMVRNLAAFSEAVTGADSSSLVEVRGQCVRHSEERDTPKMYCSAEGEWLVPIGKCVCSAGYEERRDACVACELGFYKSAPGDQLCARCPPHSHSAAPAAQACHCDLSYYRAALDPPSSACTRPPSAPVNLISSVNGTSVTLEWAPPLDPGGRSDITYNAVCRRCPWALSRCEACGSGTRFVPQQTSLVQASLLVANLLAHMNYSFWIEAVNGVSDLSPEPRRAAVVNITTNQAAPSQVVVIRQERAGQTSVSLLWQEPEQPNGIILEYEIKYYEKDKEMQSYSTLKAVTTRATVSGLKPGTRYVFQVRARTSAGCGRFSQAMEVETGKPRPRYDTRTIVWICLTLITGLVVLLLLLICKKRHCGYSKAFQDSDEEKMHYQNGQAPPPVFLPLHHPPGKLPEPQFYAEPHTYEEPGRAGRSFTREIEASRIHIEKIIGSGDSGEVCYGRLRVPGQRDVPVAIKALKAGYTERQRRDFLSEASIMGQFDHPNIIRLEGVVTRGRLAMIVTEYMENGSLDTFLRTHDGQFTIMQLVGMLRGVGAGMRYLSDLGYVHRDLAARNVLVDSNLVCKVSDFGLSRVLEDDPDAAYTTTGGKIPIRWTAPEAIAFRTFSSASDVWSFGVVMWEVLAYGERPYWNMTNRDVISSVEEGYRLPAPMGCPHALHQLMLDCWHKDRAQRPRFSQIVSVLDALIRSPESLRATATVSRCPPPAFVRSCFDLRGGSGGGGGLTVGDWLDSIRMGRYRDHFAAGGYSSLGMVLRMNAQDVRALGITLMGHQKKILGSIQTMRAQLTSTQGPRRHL
The note with it: at 1 µM.

Test [10] deals with T4, Ephrin type-A receptor 8 (Homo sapiens). To be noted: at 10 µM.
The target in test [11] is T1, Ephrin type-B receptor 3 (Homo sapiens). The note with it: at 1 µM.
The target in test [12] is T5, Ephrin type-B receptor 1 (Homo sapiens) (UniProt P54762).
T5 sequence (whole entry): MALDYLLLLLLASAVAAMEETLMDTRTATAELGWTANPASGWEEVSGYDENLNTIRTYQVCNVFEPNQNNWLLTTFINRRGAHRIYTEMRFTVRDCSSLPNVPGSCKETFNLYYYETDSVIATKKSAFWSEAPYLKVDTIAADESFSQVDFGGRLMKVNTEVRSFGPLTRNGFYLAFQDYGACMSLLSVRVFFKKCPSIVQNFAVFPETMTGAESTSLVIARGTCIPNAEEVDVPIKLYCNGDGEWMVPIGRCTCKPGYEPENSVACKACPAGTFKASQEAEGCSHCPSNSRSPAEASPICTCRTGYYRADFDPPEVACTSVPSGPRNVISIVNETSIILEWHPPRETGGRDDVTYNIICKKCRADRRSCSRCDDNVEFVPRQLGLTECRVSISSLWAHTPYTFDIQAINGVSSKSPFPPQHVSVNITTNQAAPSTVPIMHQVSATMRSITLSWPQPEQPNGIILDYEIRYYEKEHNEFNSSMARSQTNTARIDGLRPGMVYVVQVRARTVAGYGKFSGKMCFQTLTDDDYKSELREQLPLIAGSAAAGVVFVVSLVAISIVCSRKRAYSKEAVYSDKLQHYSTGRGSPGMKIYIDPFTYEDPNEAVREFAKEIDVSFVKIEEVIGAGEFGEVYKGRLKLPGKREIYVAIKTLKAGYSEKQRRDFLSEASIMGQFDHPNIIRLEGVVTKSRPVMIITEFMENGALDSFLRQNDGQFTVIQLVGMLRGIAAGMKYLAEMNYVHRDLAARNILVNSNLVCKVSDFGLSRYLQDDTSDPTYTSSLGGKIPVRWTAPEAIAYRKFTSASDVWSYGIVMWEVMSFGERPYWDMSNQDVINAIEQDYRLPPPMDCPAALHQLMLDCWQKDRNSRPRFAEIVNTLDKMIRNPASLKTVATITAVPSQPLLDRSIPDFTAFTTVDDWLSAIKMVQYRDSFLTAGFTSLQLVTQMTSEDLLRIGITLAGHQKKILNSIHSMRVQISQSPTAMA
The note with it: at 1 µM.

The target in test [13] is T5, Ephrin type-B receptor 1 (Homo sapiens). The note with it: at 10 µM.
Test [14] has as its target Receptor tyrosine-protein kinase erbB-4 (Homo sapiens) (UniProt Q15303). The note with it: at 10 µM.

Sequence of Focal adhesion kinase 1 (Homo sapiens) (Q05397 2-1052 limits assumed): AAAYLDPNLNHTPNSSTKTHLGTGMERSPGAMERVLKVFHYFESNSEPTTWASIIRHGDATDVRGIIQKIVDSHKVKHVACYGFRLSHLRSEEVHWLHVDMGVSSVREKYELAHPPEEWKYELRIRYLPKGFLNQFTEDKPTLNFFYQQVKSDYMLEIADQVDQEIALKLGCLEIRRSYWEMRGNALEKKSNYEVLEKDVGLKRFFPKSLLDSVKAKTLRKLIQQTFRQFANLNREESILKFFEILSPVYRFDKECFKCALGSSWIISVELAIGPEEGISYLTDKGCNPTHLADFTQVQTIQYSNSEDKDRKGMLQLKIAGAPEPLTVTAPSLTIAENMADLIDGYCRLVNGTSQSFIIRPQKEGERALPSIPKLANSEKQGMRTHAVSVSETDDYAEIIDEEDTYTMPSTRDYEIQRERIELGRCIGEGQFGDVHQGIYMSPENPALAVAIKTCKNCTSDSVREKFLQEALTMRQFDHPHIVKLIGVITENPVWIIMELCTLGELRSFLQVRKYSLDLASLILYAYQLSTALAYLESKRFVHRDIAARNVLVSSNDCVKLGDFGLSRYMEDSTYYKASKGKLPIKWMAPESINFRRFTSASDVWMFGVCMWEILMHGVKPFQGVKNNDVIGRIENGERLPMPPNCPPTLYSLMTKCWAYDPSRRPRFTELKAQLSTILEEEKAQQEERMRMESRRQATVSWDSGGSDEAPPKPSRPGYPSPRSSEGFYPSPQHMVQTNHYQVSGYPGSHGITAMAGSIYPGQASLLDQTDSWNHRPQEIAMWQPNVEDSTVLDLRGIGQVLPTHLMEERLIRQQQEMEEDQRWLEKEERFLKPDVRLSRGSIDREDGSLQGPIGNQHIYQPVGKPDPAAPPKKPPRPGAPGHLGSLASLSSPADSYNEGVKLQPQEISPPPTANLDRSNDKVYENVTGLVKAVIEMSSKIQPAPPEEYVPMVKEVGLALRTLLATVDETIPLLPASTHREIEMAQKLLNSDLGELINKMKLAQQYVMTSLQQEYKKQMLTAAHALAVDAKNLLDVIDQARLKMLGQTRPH
Sequence of Ephrin type-A receptor 7 (Homo sapiens) (Q15375 28-998 limits assumed): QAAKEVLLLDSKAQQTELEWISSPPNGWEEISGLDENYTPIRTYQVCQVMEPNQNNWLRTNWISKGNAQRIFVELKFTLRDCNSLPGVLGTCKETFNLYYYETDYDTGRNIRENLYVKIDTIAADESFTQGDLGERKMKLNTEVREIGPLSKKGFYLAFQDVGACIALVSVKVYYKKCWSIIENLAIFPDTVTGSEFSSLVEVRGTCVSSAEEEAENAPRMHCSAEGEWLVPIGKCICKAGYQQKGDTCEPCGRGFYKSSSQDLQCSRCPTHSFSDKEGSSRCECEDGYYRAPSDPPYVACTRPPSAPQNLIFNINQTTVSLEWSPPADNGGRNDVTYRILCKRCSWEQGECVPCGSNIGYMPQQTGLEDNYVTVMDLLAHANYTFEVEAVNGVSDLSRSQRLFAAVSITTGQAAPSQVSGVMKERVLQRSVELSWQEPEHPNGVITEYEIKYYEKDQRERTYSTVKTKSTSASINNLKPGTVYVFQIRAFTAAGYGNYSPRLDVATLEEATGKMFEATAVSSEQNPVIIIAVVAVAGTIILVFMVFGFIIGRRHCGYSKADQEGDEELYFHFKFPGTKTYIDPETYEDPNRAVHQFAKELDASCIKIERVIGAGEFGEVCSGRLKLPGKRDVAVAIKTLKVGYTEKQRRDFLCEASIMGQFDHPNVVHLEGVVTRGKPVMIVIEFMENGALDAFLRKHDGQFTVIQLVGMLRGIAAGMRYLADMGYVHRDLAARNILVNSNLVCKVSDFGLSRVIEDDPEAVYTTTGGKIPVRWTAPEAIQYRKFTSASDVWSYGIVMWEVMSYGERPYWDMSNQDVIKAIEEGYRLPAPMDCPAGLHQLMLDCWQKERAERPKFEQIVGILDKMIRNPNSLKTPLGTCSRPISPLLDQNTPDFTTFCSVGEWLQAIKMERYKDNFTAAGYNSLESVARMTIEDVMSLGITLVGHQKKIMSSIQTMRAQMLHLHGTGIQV
Sequence of Ephrin type-A receptor 5 (Homo sapiens) (P54756 whole entry): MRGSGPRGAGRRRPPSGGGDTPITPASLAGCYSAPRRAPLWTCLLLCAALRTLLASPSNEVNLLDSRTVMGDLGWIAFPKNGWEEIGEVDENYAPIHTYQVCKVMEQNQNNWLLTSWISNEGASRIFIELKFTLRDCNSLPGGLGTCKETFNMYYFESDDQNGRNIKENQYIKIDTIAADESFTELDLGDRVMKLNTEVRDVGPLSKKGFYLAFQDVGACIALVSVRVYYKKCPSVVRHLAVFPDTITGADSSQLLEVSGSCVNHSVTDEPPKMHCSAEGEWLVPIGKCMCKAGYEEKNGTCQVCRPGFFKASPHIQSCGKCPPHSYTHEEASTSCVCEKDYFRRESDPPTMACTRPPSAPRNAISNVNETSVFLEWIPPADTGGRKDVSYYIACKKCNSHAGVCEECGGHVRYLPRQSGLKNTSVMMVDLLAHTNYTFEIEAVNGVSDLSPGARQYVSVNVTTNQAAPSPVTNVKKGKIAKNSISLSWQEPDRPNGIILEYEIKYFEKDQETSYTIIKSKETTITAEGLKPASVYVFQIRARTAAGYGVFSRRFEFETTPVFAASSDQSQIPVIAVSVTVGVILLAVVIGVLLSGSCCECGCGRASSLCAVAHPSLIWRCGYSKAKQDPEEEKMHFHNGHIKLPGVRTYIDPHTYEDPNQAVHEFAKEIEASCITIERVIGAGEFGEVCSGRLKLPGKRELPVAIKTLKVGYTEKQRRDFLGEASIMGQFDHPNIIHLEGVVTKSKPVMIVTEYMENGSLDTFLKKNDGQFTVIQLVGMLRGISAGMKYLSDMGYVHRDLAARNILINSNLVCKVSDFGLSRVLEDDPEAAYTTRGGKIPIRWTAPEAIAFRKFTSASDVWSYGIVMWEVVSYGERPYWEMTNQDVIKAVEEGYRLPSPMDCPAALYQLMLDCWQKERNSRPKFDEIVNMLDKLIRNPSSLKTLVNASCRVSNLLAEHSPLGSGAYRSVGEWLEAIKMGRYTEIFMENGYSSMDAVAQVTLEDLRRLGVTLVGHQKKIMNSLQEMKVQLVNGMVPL
Sequence of Receptor tyrosine-protein kinase erbB-4 (Homo sapiens) (Q15303 whole entry): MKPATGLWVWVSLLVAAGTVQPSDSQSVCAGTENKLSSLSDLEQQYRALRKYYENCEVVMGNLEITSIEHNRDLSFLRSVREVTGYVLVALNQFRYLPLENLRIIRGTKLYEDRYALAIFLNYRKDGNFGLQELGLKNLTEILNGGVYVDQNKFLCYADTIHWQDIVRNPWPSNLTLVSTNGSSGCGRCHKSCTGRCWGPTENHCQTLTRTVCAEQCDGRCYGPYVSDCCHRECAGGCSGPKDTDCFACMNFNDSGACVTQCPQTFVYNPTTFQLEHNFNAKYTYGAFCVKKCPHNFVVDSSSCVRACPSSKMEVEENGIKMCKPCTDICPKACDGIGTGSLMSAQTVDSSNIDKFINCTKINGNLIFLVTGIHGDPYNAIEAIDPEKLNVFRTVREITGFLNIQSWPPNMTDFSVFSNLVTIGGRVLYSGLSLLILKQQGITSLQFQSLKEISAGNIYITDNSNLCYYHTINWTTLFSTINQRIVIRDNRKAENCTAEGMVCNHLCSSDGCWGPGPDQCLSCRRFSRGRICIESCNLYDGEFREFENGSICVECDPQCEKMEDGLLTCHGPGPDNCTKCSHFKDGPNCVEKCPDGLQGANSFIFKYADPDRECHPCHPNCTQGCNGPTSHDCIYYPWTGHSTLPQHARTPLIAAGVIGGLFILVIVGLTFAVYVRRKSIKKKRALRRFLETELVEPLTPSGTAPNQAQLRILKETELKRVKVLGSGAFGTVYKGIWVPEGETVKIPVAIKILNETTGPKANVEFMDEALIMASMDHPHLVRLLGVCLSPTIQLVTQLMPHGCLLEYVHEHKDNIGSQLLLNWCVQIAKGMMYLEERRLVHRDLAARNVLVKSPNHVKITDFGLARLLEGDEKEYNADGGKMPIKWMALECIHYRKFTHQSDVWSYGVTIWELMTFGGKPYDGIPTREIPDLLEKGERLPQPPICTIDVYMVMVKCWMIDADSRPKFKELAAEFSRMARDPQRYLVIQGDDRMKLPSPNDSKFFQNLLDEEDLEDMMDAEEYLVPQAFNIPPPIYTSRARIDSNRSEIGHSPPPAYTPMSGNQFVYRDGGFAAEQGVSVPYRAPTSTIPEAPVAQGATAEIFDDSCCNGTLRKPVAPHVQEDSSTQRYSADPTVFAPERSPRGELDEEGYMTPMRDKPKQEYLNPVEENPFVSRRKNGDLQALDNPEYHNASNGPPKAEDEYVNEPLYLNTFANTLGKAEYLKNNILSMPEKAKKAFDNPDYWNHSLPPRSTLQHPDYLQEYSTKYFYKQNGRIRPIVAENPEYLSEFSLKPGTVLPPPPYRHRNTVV

On to `N#C/C(=C\c1ccc(O)c(O)c1)C(=O)NCc1ccccc1`, for which the residual activity stood at 101% in [1]; 104% in test [2]; 85% in test [3]; 133% in [4]; 129% in test [5]; 102% in test [6]. In [7], the residual activity is 127%.
With `O=C1NC(=O)C(c2cn(CCCO)c3ncccc23)=C1c1cnccn1`, the residual activity is 92% in test [8]; 99% in test [9]; 94% in [10]; 94% (inactive) in test [11]; 99% in test [4]; 92% in test [5]. For the same compound, in test [6], the residual activity was 98%.
Consider `c1ccc(-c2cnc(Nc3ccc(OCCN4CCCC4)cc3)s2)cc1`, for which the residual activity is 69% in [8]; 104% in [2]; 76% in test [3]; 104% in test [12]; 65% in [13]; 112% (inactive) in [11]. Moreover, the residual activity in test [4] was found to be 120%; in test [5] it was 109%; in test [6] it was 64%; in test [14], 61%; in [7], 132%.
On to `O=C1Nc2ccccc2/C1=C\c1c(Cl)[nH]c2ccccc12`, for which the residual activity in test [1] was determined as 118%; in test [5], 117%; in [6], 134%.
On to `O=C(Nc1ccc(Cl)cc1)c1ccccc1NCc1ccncc1`, for which the residual activity in test [4] turned out to be 125%; in test [5] it was 117%; in test [6], 131%; in test [7], 143%.
`CCOC(=O)c1c(C)[nH]c(/C=C2\C(=O)Nc3ccccc32)c1C`: the residual activity in [8] came to 99%; in test [2] it was 97%; in test [3], 93%; in [12], 97%; in [7] it was 133%.
Turning to `Cc1cc(C)c(/C=C2\C(=O)Nc3ccccc32)[nH]1`, the values for the residual activity in test [8], in [3] and in test [7] were 80%, 52% and 52%, respectively.

Usually residual activity stands for the signal under treatment as a percentage of the control signal.

These data come from ChEMBL document CHEMBL2218924, “A broad activity screen in support of a chemogenomic map for kinase signalling research and drug discovery” (Biochem J, 2013).
